In all, about 5,500 compounds went through this assay and about 2,000 (36%) were called active. Inconclusive results (about 18%) are left out. Rule as the data show it: active = normalized growth mostly below about 0.91 (no sharp cut-off); inconclusive = no clear call, values can overlap the other calls; inactive = mostly above about 0.92. Some of the results follow.
Experiment: chemical genetic growth profiling, strain panel (AID 1159580);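 also: tested at 20 µM; growth read once vehicle control cultures reached saturation at 30 °C; 1 = growth at the plate median or of vehicle wells; lower values mean less growth of the strain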
Details: S. cerevisiae deletion strains, growth OD

Measured: normalized growth

CCOC(=O)c1oc2c(OC)c(O)cc(O)c2c(=O)c1-c1cc(OC)c(OC)c(OC)c1
active: locus YDR137W, strain rgp1, active compounds read low 0.799 | locus YLR262C, strain YPT6 (second series), active compounds read low 0.82
inactive: locus YAL021C, strain ccr4, active compounds read low 0.985 | locus YAL026C, strain drs2, active compounds read low 0.974 | locus YAL030W, strain snc1, active compounds read low 0.968 | locus YBL061C, strain skt5, active compounds read low 0.976 | locus YBR009C, strain hhf1, active compounds read low 0.972 | locus YBR023C, strain chs3, active compounds read low 0.972 | locus YBR171W, strain sec66, active compounds read low 0.956 | locus YBR231C, strain swc5, active compounds read low 0.974 | locus YBR279W, strain paf1, active compounds read low 0.987 | locus YCL011C, strain gbp2, active compounds read low 0.976 | locus YCL016C, strain dcc1, active compounds read low 0.977 | locus YCL061C, strain MRC1, active compounds read low 0.966 | locus YCL069W, strain vba3, active compounds read low 0.989 | locus YCR088W, strain abp1, active compounds read low 0.972 | locus YDL005C, strain med2, active compounds read low 0.993 | locus YDL040C, strain nat1, active compounds read low 0.983 | locus YDR001C, strain nth1, active compounds read low 0.982 | locus YDR069C, strain doa4, active compounds read low 0.991 | locus YDR159W, strain sac3, active compounds read low 0.973 | locus YDR195W, strain ref2 1.05 | locus YDR297W, strain sur2, active compounds read low 0.979 | locus YDR334W, strain swr1, active compounds read low 0.98 | locus YDR335W, strain msn5, active compounds read low 0.971 | locus YDR392W, strain spt3, active compounds read low 0.878 | locus YEL003W, strain gim4, active compounds read low 0.978 | locus YEL037C, strain rad23, active compounds read low 0.98 | locus YEL061C, strain CIN8 (second series), active compounds read low 0.978 | locus YER015W, strain faa2, active compounds read low 0.986 | locus YER016W, strain bim1, active compounds read low 0.969 | locus YER111C, strain swi4, active compounds read low 0.989 | locus YER155C, strain BEM2 (second series), active compounds read low 0.947 | locus YFR010W, strain ubp6, active compounds read low 0.986 | locus YGL167C, strain pmr1, active compounds read low 0.957 | locus YGL173C, strain kem1, active compounds read low 0.965 | locus YGL227W, strain vid30, active compounds read low 0.959 | locus YGL240W, strain doc1, active compounds read low 0.948 | locus YGL253W, strain hxk2, active compounds read low 0.974 | locus YHR013C, strain ard1, active compounds read low 1.01 | locus YHR027C, strain rpn1, active compounds read low 0.985 | locus YHR142W, strain chs7, active compounds read low 0.955 | locus YJL092W, strain hpr5, active compounds read low 0.973 | locus YJL095W, strain BCK1 (second series), active compounds read low 0.975 | locus YJL115W, strain asf1, active compounds read low 0.986 | locus YJL129C, strain trk1, active compounds read low 0.977 | locus YJL154C, strain vps35, active compounds read low 0.984 | locus YJL164C, strain tpk1, active compounds read low 0.964 | locus YJL166W, strain qcr8, active compounds read low 0.975 | locus YJL187C, strain SWE1, active compounds read low 0.985 | locus YKL160W, strain elf1, active compounds read low 0.966 | locus YKR026C, strain gcn3, active compounds read low 0.97 | locus YKR091W, strain srl3, active compounds read low 0.973 | locus YLL001W, strain dnm1, active compounds read low 0.98 | locus YLL026W, active compounds read low 0.968 | locus YLL041C, strain sdh2, active compounds read low 0.974 | locus YLR027C, strain aat2, active compounds read low 0.972 | locus YLR221C, strain rsa3, active compounds read low 0.972 | locus YLR258W, strain gsy2, active compounds read low 0.969 | locus YLR320W, strain mms22, active compounds read low 0.901 | locus YLR342W, strain FKS1, active compounds read low 0.971 | locus YLR357W, strain rsc2, active compounds read low 1 | locus YLR370C, strain arc18, active compounds read low 0.972 | locus YLR384C, strain iki3, active compounds read low 0.982 | locus YML120C, strain ndi1, active compounds read low 0.973 | locus YMR058W, strain fet3, active compounds read low 0.976 | locus YMR125W, strain sto1, active compounds read low 0.985 | locus YMR129W, active compounds read low 0.978 | locus YMR205C, strain PFK2, active compounds read low 0.933 | locus YMR231W, strain pep5, active compounds read low 0.997 | locus YNL071W, strain lat1, active compounds read low 0.959 | locus YNL209W, strain ssb2, active compounds read low 0.98 | locus YNL248C, strain rpa49, active compounds read low 0.958 | locus YNL322C, strain KRE1 (second series), active compounds read low 0.971 | locus YNR049C, strain mso1, active compounds read low 0.974 | locus YOR001W, strain rrp6, active compounds read low 0.969 | locus YOR070C, strain gyp1, active compounds read low 0.973 | locus YOR080W, strain dia2, active compounds read low 0.985 | locus YOR083W, strain WHI5, active compounds read low 0.965 | locus YOR106W, strain vam3, active compounds read low 0.975 | locus YOR265W, strain rbl2, active compounds read low 0.974 | locus YOR270C, strain vph1, active compounds read low 0.915 | locus YOR290C, strain snf2, active compounds read low 0.959 | locus YPL051W, strain arl3, active compounds read low 0.963 | locus YPL078C, strain atp4, active compounds read low 0.973 | locus YPL106C, strain sse1, active compounds read low 0.997 | locus YPL240C, strain hsp82, active compounds read low 0.964
